Source: PubChem
A selection: hits, their analogues and other compounds. The true share with any hit is near 1.8%.
IkB sig inh – suppresses IkB signaling in ABC-DLBCL reporter cells. ABC-DLBCL IkBa-CBG/CBR dual luciferase ratio, 4 h; response scale: scaled: untreated 0%, proteasome inhibitor 100%. Potency, µM (titrated, usually from 57.1 µM). hit rate 0.04% among 110,000; active means well fitted curve in the direction sought with a large enough effect in the signal ratio, not every such curve was filed as active; inconclusive means small, poorly fitted or top-dose-only effect, or a change in a side signal; the % refers to the signal ratio;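 further: the direction sought is a rising ratio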
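Curves were fitted separately to fusion (green), unfused (red) and ratio luminescence, then classed by r2, magnitude and activity. Cells: OCI-Ly3, 4 h compound plus doxycycline at 37C; 10 uM MG-132 defined full response.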
Imprint erasure – induces erasure of genomic imprints in mouse ES cells. mouse ES Peg3-LacZ reporter, beta-gal luminescence, 40 h. Potency, µM (highest dose often 60.7 µM), usual class: activators. AID 1948. hit rate 0.02% among 110,000
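Readout: BetaGlo luminescence (5 min, room temp) for LacZ from the normally silent maternal Peg3 allele in female Peg3LacZ-Neo ES cells. Cells 300/well, 40 h, 37C, 5% CO2. Data normalized per plate to negative controls.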
p53ts 32C kill – cytotoxicity in p53ts cells at permissive temperature | Potency, µM (top dose mostly 46.1 µM), most hits filed as cytotoxic | H1299-p53A138V at 32C, ATP luminescence viability, 24 h | hit rate 0.93% among 130,000; further: nearly all actives have a fitted effect of over 55% in size
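Cells: H1299 p53ts (A138V), 600/well, pre-incubated 16–30 h at 37C. Cpd up to 46 uM, 24 h, 32C. Readout: ATPlite luminescence, 20 min RT. Normalization: DMSO vs tamoxifen 100 uM. AC50 by Hill equation.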
p53ts 39C tox – cytotoxicity in p53ts cells at nonpermissive temperature. H1299-p53A138V viability at 39C, ATP luminescence, 24 h. Potency, µM (series often up to 46.1 µM), usual class: cytotoxic. hit rate 1.5% among 130,000. AID 902; further: nearly all actives have a fitted effect of over 55% in size
Hits are given with their value; - = inactive; ? = inconclusive; . = no result given; [ ] = dose if it differs, or a comment. Unless noted, the call rests on the fitted dose curve; in most records, active means well fitted curve in the direction sought with a large enough effect; inconclusive means small, poorly fitted or top-dose-only effect, or another doubt; inactive means no such curve, though single readings can be large; an effect the other way counts as inactive or inconclusive.

SMILES	IkB sig inh	Imprint erasure	p53ts 32C kill	p53ts 39C tox
Cc1ccn2c(Nc3ccccc3)c(-c3c[nH]c4ccccc34)nc2c1	?	-[10.9 µM]	-	16µM
CCn1cc2nc(SCc3ccc(F)cc3)n(Cc3ccc(Cl)cc3)c(=O)c2n1	?	-[10.9 µM]	-	13µM
Cc1ccc(C)c(Nc2nn3c(=O)c4ccc(C(=O)NCc5ccccc5)cc4nc3s2)c1	?	-[10.9 µM]	?	13µM
CCCCNC(=O)CCC(=O)NNc1nc2ccccc2c2nc(C)nn12	-	-[10.9 µM]	-	-
O=C(Nc1ccc(NC(=O)C23CC4CC(CC(C4)C2)C3)cn1)c1ccco1	-	-	-	-
Cc1ccc(Cl)cc1N1CCN(C(=O)c2ccc(CS(=O)c3ccccc3)o2)CC1 (stereo not given)	?	-[10.9 µM]	-	?
CCOC(=O)NC(=O)CSc1nc(C)cc(C)c1C#N	-	.	5µM	6.3µM
COc1cccc(CCc2ccccc2OCC[C@@H]2C[C@@H](O)CN2C)c1	.	-	?	13µM
Cc1ccccc1-c1nc(-n2ccnc2)c2ccccc2n1	-[11.4 µM]	-	-	-
CC(C)C(=O)Nc1ccc(NC(=O)c2ccccn2)cn1	-	-	7.9µM	13µM
CCc1ccc(-n2c(SCc3ccccc3C)nc3[nH]ncc3c2=O)cc1	?	-[10.9 µM]	?	25.1µM
COc1ccc(CC(=O)Nc2cccc(C(=O)O)c2C)cc1	-	-	-	-
c1c[nH]cn1	-	-	.	.
COc1cc(C(=O)Nc2ccc3oc(-c4ccccc4)nc3c2)cc(OC)c1OC	?	-[10.9 µM]	?	12.6µM
Nc1nc(Cl)nc2c1ncn2[C@@H]1O[C@@H](CO)[C@@H](O)[C@H]1O	?	.	16µM	13µM
O=C(Nc1ccc(Cl)cc1)c1cc(S(=O)(=O)NC2CCCCCC2)ccc1F	?	-[10.9 µM]	-	12.6µM
CCc1ccc(CNC(=O)c2ccc(CS(=O)(=O)Cc3ccccc3C)o2)cc1	-	-[10.9 µM]	-	-
COc1ccc(N2CCN(C(=O)CCS(=O)(=O)c3cc4c(cc3Cl)NC(=O)CO4)CC2)cc1	-	-[10.9 µM]	-	?
COc1cc(OC)c(NC(=O)CCCn2nc(C)c3sc4ccccc4c3c2=O)cc1Cl	-	-[10.9 µM]	-	13µM
COc1ccc(-c2cn3c4c(sc3n2)CCCC4)cc1	-	-	6.3µM	5µM
CCCNC(=O)CCC(=O)N1Cc2cccc(OC)c2Oc2ncccc21	-	-[10.9 µM]	-	-
COc1cccc(Cn2c(=O)c(-c3ccc(Cl)cc3)nc3cnc(N4CCNCC4)nc32)c1	-[11.4 µM]	-	13µM	?
COc1ccccc1OCC(O)Cn1c(=N)n(Cc2ccccc2)c2ccccc21 (stereo not given)	?	-	-	-
COc1ccc(Nc2nc3c(S(=O)(=O)c4ccccc4)nnn3c3ccc(Cl)cc23)cc1	-	-[10.9 µM]	?	10µM
CC(C)NC[C@@H](O)COc1ccccc1-n1cccc1	-	-	-	-
SMILES	IkB sig inh	Imprint erasure	p53ts 32C kill	p53ts 39C tox
O=C(CC1(O)C(=O)N(CCc2ccccc2)c2ccc(Br)cc21)c1ccccc1 (stereo not given)	?	-[10.9 µM]	-	?
COc1ccc2noc3c2c1C(=O)c1ccccc1-3	?	-	13µM	-
CCOc1ccc(/C=C/C(=O)c2cccs2)cc1	.	-	25µM	-
c1ccc2nc(-c3nc4ccccc4o3)ccc2c1	?	-	5µM	5µM
COC(=O)C1(Cc2ccccc2)C=C2C(=C(c3ccccc3)C(=O)C2C)CN1 (stereo not given)	.	-	-	-
COc1ccccc1-c1nnc(Nc2nc3c(OC)cccc3s2)o1	?	-	-	?
CC(C)Oc1ccc(C(=O)N2CC(=O)Nc3ccc(F)cc3C2c2ccc(F)cc2)cc1 (stereo not given)	?	-[10.9 µM]	-	-
COc1cccc(-c2nnc(Nc3nc4c(F)cccc4s3)o2)c1	?	-	?	12.6µM
Cc1nn(Cc2ccc(Cl)c(Cl)c2)c(C)c1NC(=O)c1cc(-c2ccc3c(c2)OCO3)on1	?	-	20µM	?
CSc1oc(-c2ccc(F)cc2)nc1S(=O)(=O)c1ccccc1	-	-	-	-
COc1ccc(C2c3c(-c4ccccc4O)n[nH]c3C(=O)N2Cc2ccco2)cc1 (stereo not given)	?	-[10.9 µM]	-	?
CCN(CC)c1ccc(C(=O)Nc2cccc(F)c2)cc1	-	-	13µM	?
CC1CCC(O)([C@](C)(C(=O)O)c2ccccc2)CC1 (stereo not given in full)	-[11.4 µM]	-[10.9 µM]	-[9.22 µM]	-[9.22 µM]
Cc1cc(C(=O)Nc2ccc3c(c2)OCO3)cs1	-	-	12.6µM	10µM
CCc1ccc(-n2c(=O)c3c(C)c(C(=O)N(C)C)sc3n(CC(=O)Nc3cc(Cl)ccc3C)c2=O)cc1	-	-[10.9 µM]	-	-
Cc1occc1C(=O)Nc1ccc2c(c1)OCCO2	-	-	?	?
N#Cc1cc2c(nc1SCC(=O)Nc1nccs1)CCCCC2	-	-	?	?
Cc1nc2cc(NC(=O)NCc3ccco3)ccc2n1C	-	-	-	-
CC(C)(C)C1CCc2c(sc(NC(=O)CCC(=O)O)c2C(=O)Nc2ccccc2C(F)(F)F)C1 (stereo not given)	?	-[10.9 µM]	-	-
Cc1ccc(NC(=O)c2ccc3ccccc3n2)nc1	?	-	12.6µM	?
O=C1c2ccccc2C(=O)C1c1ccncc1	-	-	3.2µM	3.2µM
CCc1ccc2oc(-c3cc(N)ccc3Cl)nc2c1	?	-	?	10µM
O=C(O)C[C@H](S)C(=O)O	-[11.4 µM]	-[10.9 µM]	-[9.22 µM]	-[9.22 µM]
COc1ccc(/C=C/C(=O)c2ccc(O)cc2O)cc1OC	.	-	?	-
c1ccc(-c2cn3nc(-c4ccccc4)sc3n2)cc1	?	-	1µM	?
SMILES	IkB sig inh	Imprint erasure	p53ts 32C kill	p53ts 39C tox
CCOC(=O)c1cccc(NC(=O)c2ccc3c(Cl)c4c(nc3c2)CCC4)c1	-	-[10.9 µM]	?	0.794µM
CCn1nc(C)c(CCN(C)C(=O)Nc2cc(OC)c(OC)c(OC)c2)c1C	-	-[10.9 µM]	-	-
CCOC(=O)c1ccc(NC(=O)C(CC)Sc2nncn3c2cc2oc(C)cc23)cc1 (stereo not given)	?	-[10.9 µM]	-	-
CC(C)c1ccccc1NC(=O)C(Cc1c[nH]c2ccccc12)NC(=O)OC(C)(C)C (stereo not given)	?	-[10.9 µM]	-	?
O=C(N/N=C/c1cccs1)c1ccc2c(c1)OCO2	.	.	8.9µM	10µM
O=C(Nc1ccc(NC(=O)c2ccco2)nc1)c1ccccn1	?	-	13µM	13µM
Cc1nnc2ccc(N3CCN(C(=O)c4ccccc4)CC3)nn12	-	-	-	-
Cc1cc(C(=O)Nc2ccc3c(c2)OCCO3)c(C)o1	-	-	15.8µM	12.6µM
CN(c1ccccc1)S(=O)(=O)c1nnc(NC(=O)c2ccccc2)s1	-	-[10.9 µM]	-	-
Cc1ccc(NC(=O)c2ccccc2)s1	-	-	3.98µM	7.94µM
COc1ccccc1C(=O)NCc1nc2cccnc2n1Cc1ccc(F)cc1	-	-[10.9 µM]	-	-
CCN(CCNC(=O)C1CCN(Cc2nc(-c3cccc(Cl)c3)oc2C)CC1)c1ccccc1	?	-	13µM	16µM
